Experimental findings from PubChem BioAssay (NCATS) are described below.

Results filed as inconclusive are left out. Active and inactive are the calls of the source. Unless noted, calls follow the shape of the dose curve; as a rule, active = well fitted inhibition curve with a large enough effect; inconclusive = small, poorly fitted or top-dose-only effect; inactive = flat fitted curve, though single readings scatter.

A short description of assay [1]: qHTS drug screen for cell cycle checkpoint inhibitors in PARPi-resistant BRCA-mutant ovarian cancer cell lines. (AID 1963452; calls by dose curve). The conditions noted are these: PEO1/OlaR viability, CellTiter-Glo luminescence, 96 h, stronger effect = lower value. A digest of the protocol: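 PEO1, PEO4 and PEO1/OlaR ovarian cancer cells, 600 per well, exposed 96 h at 37C to a dilution series. Viability read by CellTiter-Glo luminescence, normalized to DMSO and empty wells; activity summarized as Z-AUC.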
In general terms: Quantitative high-throughput screening tests each substance at several concentrations.

Assay [2] can be described thus: qHTS for identification of novel therapeutic agents for treatment of microphthalmiaassociated transcription factor (MiT) renal cell carcinoma (RCC) (AID 1963991).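 Also: curves scaled with 100% = DMSO viability and 0% = empty wells.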 The note with it: CellTiter-Glo, 48 h, stronger effect = lower value. The method in brief:
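UOK109/UOK124/UOK145 (TFE3 fusions, three partners); 500 cells/well; MIPE v4.0, 1912 cpds, 11 conc.; 48 h, 37 C; CellTiter-Glo, 15 min RT; lum. Norm.: DMSO 100%, empty 0%.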

Assay [3] can be described thus: qHTS profiling for inhibitors of Plasmodium falciparum proliferation (AID 504749). Also: potency is read from the fitted curve at half-maximal effect.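 As to activity, negative = inhibition: 0% = DMSO vehicle and full inhibition = artemisinin control.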 As to all read-outs here: nearly all actives have a fitted effect of over 60% in size. The conditions noted are these: P. falciparum in erythrocytes, SYBR Green DNA, 72 h; for activity, negative = inhibition: at 28.7 µM (top of the series). A digest of the protocol: (§1)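 Infected RBCs, 0.3% parasitemia/2.5% Hct final; cpd 72 h, 37 C, 5% CO2; lysis buffer with saponin/triton/SYBR Green I, o/n RT dark; FI 485/535; norm. to artemisinin (0.29 uM) and DMSO.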

Assay [4] relates to 3D7. The assay is described as above. The conditions noted are these: P. falciparum in erythrocytes, SYBR Green DNA, 72 h; series mostly up to 28.7 µM. The method in brief: as §1
Assay [5] concerns AA1029. The assay is described as above. The note with it: P. falciparum in erythrocytes, SYBR Green DNA, 72 h; series mostly up to 28.7 µM. A digest of the protocol:
as §1

In assay [6] the test system is AS120. The assay is described as above. The note with it: P. falciparum in erythrocytes, SYBR Green DNA, 72 h; series mostly up to 28.7 µM. A digest of the protocol:
as §1

For assay [7], the system named is ATS189. The assay is described as above. The note with it: P. falciparum in erythrocytes, SYBR Green DNA, 72 h; series mostly up to 28.7 µM. A digest of the protocol:
as §1

In assay [8] the test system is 7G8. The assay is described as above. The note with it: P. falciparum in erythrocytes, SYBR Green DNA, 72 h; series mostly up to 28.7 µM. A digest of the protocol: as §1
[9] abbreviates: measured here: PEO1 parental Z-AUC.
Setting [10] is: TFE3-RCC UOK109 viability, measured here: UOK109 Z-AUC.
Setting [11] is: TFE3-RCC viability, measured here: UOK124 Z-AUC.
[12] abbreviates: TFE3-RCC viability, measured here: UOK145 Z-AUC.

Take `C=C1C[C@@H]2[C@H](CC[C@]3(C)C(=O)CC[C@@H]23)[C@@]2(C)C=CC(=O)C=C12`: the Z-AUC in assay [1] is 1.28 (inactive); in assay [1] (setting [9]), 0.968; in assay [1] (measured here: PEO4 Z-AUC) it was 1.01.
In the same order, the values of `COC[C@H]1OC(=O)c2coc3c2[C@@]1(C)C1=C(C3=O)C2CCC(=O)[C@@]2(C)C[C@H]1OC(C)=O` (some centres not stated) are 0.865 (inactive), 0.666 and 0.563.
Taken in the same sequence, the figures for `Cc1sc2c(c1C)C(c1ccc(Cl)cc1)=N[C@@H](CC(=O)OC(C)(C)C)c1nnc(C)n1-2` were -0.873 (inactive), -0.421 and -0.731.
As to `CNC(=O)c1ccc(N2C(=S)N(c3ccc(C#N)c(C(F)(F)F)c3)C(=O)C23CCC3)cc1F`, the Z-AUC in assay [1] is 1.87 (inactive); in assay [1] (setting [9]) it was 1.38; in assay [1] (measured here: PEO4 Z-AUC), 1.39.
Regarding `Cn1c(CCCC(=O)O)nc2cc(N(CCCl)CCCl)ccc21`, the Z-AUC in assay [1] was 2 (inactive); in assay [1] (setting [9]) it was 1.56; in assay [1] (measured here: PEO4 Z-AUC), 2.09. For the same molecule, the z-score in assay [2] (setting [10]) is 1.39; in assay [2] (setting [11]), 2.59; in assay [2] (setting [12]), 0.899. The activity, negative = inhibition in assay [3] (parasite line A) was -26.2% (inactive); in assay [3] (parasite line B), 3.04% (inactive). For the same molecule, the Potency result in assay [4], in assay [5], in assay [6] and in assay [7] was “inactive” throughout.
Regarding `C=C(C)[C@H]1Cc2c(ccc3c2O[C@@H]2COc4cc(OC)c(OC)cc4[C@@H]2C3=O)O1`, the values for the Z-AUC in assay [1], in assay [1] (setting [9]) and in assay [1] (measured here: PEO4 Z-AUC) were -1.61 (inactive), -2.63 and -1.87, respectively. For the same molecule, the figures for the activity, negative = inhibition in assay [3] (parasite line A) and in assay [3] (parasite line B) were -0.828% (inactive) and -4.67% (inactive), respectively. Besides, the Potency entry in assay [4], in assay [5], in assay [6] and in assay [7] was “inactive” each time. Further, the Potency in assay [8] is 10 µM (active).
For `O=c1[nH]c2ccccc2n1CCCN1CCC(n2c(=O)[nH]c3cc(Cl)ccc32)CC1`, the Z-AUC was 1.58 (inactive) in assay [1], 0.892 in assay [1] (setting [9]) and 0.827 in assay [1] (measured here: PEO4 Z-AUC). The Potency in assay [3] (parasite line A) is 11.2 µM (active); in assay [8], 1.41 µM (active); in assay [6], 5.01 µM (active).
As to `Cn1cc(C2=C(c3cn(C4CCN(Cc5ccccn5)CC4)c4ccccc34)C(=O)NC2=O)c2ccccc21`, the Z-AUC in assay [1] is -0.351 (inactive); in assay [1] (setting [9]), 0.347; in assay [1] (measured here: PEO4 Z-AUC) it was 0.154.
As for `O=C1CC[C@@]2(O)[C@H]3Cc4ccc(O)c5c4[C@@]2(CCN3CC2CC2)[C@H]1O5`, the Z-AUC in assay [1] was -0.771 (inactive); in assay [1] (setting [9]), -0.291; in assay [1] (measured here: PEO4 Z-AUC), -0.633. Further, the z-score in assay [2] (setting [10]) was 0.814; in assay [2] (setting [11]) it was 0.454; in assay [2] (setting [12]), 1.09.
With `CNCC(O)c1ccc(O)cc1` (configuration not stated), the Z-AUC is -0.876 (inactive) in assay [1], -0.301 in assay [1] (setting [9]) and -0.927 in assay [1] (measured here: PEO4 Z-AUC). Besides, the z-score in assay [2] (setting [10]) is 0.0605; in assay [2] (setting [11]), 0.435; in assay [2] (setting [12]), -0.102.
Take `Cc1cc(SCc2sc(-c3ccc(C(F)(F)F)c(F)c3)nc2C)ccc1OCC(=O)O`: the values for the Z-AUC in assay [1], in assay [1] (setting [9]) and in assay [1] (measured here: PEO4 Z-AUC) were -0.925 (inactive), -0.906 and -0.303, respectively.
In the case of `CC1=C2C[C@@H]3[C@@H](CC=C4C[C@@H](O)CC[C@@]43C)[C@@H]2CC[C@]12O[C@H]1C[C@H](C)CN[C@H]1[C@H]2C`, the z-score in assay [2] (setting [10]) was 0.302; in assay [2] (setting [11]), -0.274; in assay [2] (setting [12]) it was 0.235.
For `C#CCN(C)[C@H](C)Cc1ccccc1`, the Z-AUC in assay [1] was 0.853 (inactive); in assay [1] (setting [9]) it was 0.381; in assay [1] (measured here: PEO4 Z-AUC), 0.551. Further, the results for the z-score in assay [2] (setting [10]), in assay [2] (setting [11]) and in assay [2] (setting [12]) were 0.064, -0.193 and 0.147, respectively.
